These results are taken from PubChem BioAssay (NCATS).

Records with an inconclusive call do not appear. Unmarked numbers belong to inactive results. Activity calls are given as the source filed them. Calls follow the shape of the dose curve; as a rule, active = well fitted inhibition curve with a large enough effect; inconclusive = small, poorly fitted or top-dose-only effect, or effect the other way; inactive = flat fitted curve, though single readings scatter.
Potency is read from the fitted curve at half-maximal effect.

This assay can be described thus: qHTS for Inhibitors of Plasmodium falciparum (GB4) proliferation (AID 504315). Also: nearly all actives have a fitted effect of over 50% in size.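 As to activity change, negative = inhibition: 0% = DMSO vehicle and -100% = 0.29 µM artemisinin control.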 The settings on record: P. falciparum GB4 in erythrocytes, SYBR Green DNA, 72 h; series mostly up to 6.7 µM; activity change, negative = inhibition: at the top concentration. An outline of the steps:
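Erythrocytes infected with P. falciparum line (0.3% parasitemia, 2.5% hematocrit final) incubated with compounds 72 h at 37 °C, 5% CO2; SYBR Green lysis buffer added, fluorescence read next day. Normalized to 0.29 uM artemisinin and DMSO.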
In the case of `COC(=O)CCCC1=CC2=C(c3ccccc3)C(=O)C(C)(OC(=O)C3CCCC3)C(=O)C2=CN1CCc1c[nH]c2ccccc12` (configuration not stated), the “activity change, negative = inhibition” value was -5.1%.
Consider `C[C@@H]1CC[C@H]2C(=O)N(Cc3cccc([N+](=O)[O-])c3)C[C@H](O)CN2[C@@H]1c1ccc(Br)cc1`, for which the “activity change, negative = inhibition” value is -8.17%.
In the case of `C[C@H]1Cc2c(COc3ccccc3)nc3c(c2CO1)CN(S(=O)(=O)c1ccc(Cl)c2nonc12)CC3`, the “activity change, negative = inhibition” value was -0.42%.
Turning to `C#CCCCON=C1C[C@@H](O)[C@@H](O)[C@@H]2[C@H]3C(=O)N([C@@H](C)c4ccccc4)C(=O)[C@@H]3CC[C@H]12`, the “activity change, negative = inhibition” value is -3.71%.
Still for that read-out and setting: the same measure for `CCN1C(=O)[C@@H]2[C@H]3[C@H](O)[C@H](O)CC(=NO[C@@H](C)c4cc(-c5c(C)cc(C)cc5C)no4)[C@@H]3CC[C@H]2C1=O`: 5.14%.
Consider `COC(=O)CCC(=O)OC1(C)C(=O)C=C2C=C(C3CC3)N(c3ccccc3)C=C2C1=O` (configuration not stated), for which the “activity change, negative = inhibition” value is -8.28%.
Regarding `COC(=O)CCC(=O)OC1(C)C(=O)C2=CN(CCCCO)C(c3ccc(OC)cc3)=CC2=C(Br)C1=O` (configuration not stated), the “activity change, negative = inhibition” value was 6.88%.
Same read-out and setting: the same measure for `CCN1C(=O)N[C@@H](c2cccc(C(F)(F)F)c2)C(C(=O)OC)=C1C`: -15.5%; for `COc1ccc([C@]23Cc4cc(OC)c(OC)cc4[C@H](O2)c2c(c4ccccc4oc2=O)O3)cc1`: -13.1%.
In the case of `CCN(CC)CCCN1C=C2C(=O)C(C)(OC(=O)CCC(=O)OC)C(=O)C(Br)=C2C=C1c1ccc(OC)cc1` (configuration not stated), the “activity change, negative = inhibition” value is 3.65%.
Take `C=CCN1c2ccccc2[C@]23C[C@@H](C(=O)OC)N(S(=O)(=O)c4c(C)noc4C)C2=NC(C(=O)OC)=C(C(=O)OC)[C@H]13`: the “activity change, negative = inhibition” value was -13%.
For `CCCCS(=O)(=O)N1C2=NC(C(=O)OC)=C(C(=O)OC)[C@@H]3Nc4ccccc4[C@]23C[C@H]1C(=O)OC`, the “activity change, negative = inhibition” value is -2.4%.
The same measure, in the same setting: the same measure for `C[C@@H]1CC[C@H]2C(=O)N(Cc3ccccc3)C[C@H](O)CN2[C@H]1c1ccc(Br)cc1`: -10.6%; for `CC#CCN1c2ccccc2[C@]23C[C@@H](C(=O)OC)N(C(=O)OCC)C2=NC(C(=O)OC)=C(C(=O)OC)[C@H]13`: -4.24%; for `COC(=O)C1(C(=O)OC)CC(CO)C(=O)[C@@H]1c1ccccc1` (some centres not stated): -13.5%.
Consider `COC(=O)CCC(=O)OC1(C)C(=O)C2=CN(CCc3c[nH]c4ccccc34)C(c3ccc(OC)cc3)=CC2=C(Br)C1=O` (configuration not stated), for which the “activity change, negative = inhibition” value is 13.9%.
`COC(=O)CCCC1=CC2=CC(=O)C(C)(OC(=O)CCc3ccccc3)C(=O)C2=CO1` (configuration not stated): the “activity change, negative = inhibition” value is 6.31%.
`COCOc1c2c(c(OCOC)c3c(OCOC)cccc13)C(=NNS(C)(=O)=O)C1=C2CCCC1`: the “activity change, negative = inhibition” value is -14.4%.
In the case of `COC(=O)C1=C(C(=O)OC)[C@@H]2N(C)c3ccc(OC)cc3[C@@]23C[C@@H](C(=O)OC)N(S(=O)(=O)c2c(C)noc2C)C3=N1`, the “activity change, negative = inhibition” value is -6.21%.
On the same count and under the same terms, under `COCC(=O)N1CCc2nc(COc3ccccc3)c3c(c2C1)CO[C@@H](C)C3` stands -0.31%.
As for `CC1COc2ccccc2C1=O` (configuration not stated), the Potency is 1.9 µM (active).
On to `C=CCNC(=O)N1C2=NC(C(=O)OC)=C(C(=O)OC)[C@@H]3N(Cc4ccccc4)c4ccccc4[C@]23C[C@H]1C(=O)OC`, for which the Potency is 1.9 µM (active).
On to `COC(=O)C1=C(C(=O)OC)[C@@H]2Nc3ccccc3[C@@]23C[C@@H](C(=O)OC)N(C(=O)c2cccs2)C3=N1`, for which the “activity change, negative = inhibition” value was 12.6%.
For `COC(=O)C1=C(C)N(CCc2cc(OC)c(OC)c(OC)c2)C(=O)N[C@H]1c1ccccc1`, the “activity change, negative = inhibition” value was 10%.
`CC#CCN1c2ccccc2[C@]23C[C@@H](C(=O)OC)N(C(=O)c4ccc(Br)cc4)C2=NC(C(=O)OC)=C(C(=O)OC)[C@H]13`: the “activity change, negative = inhibition” value is 0.42%.
As for `COC(=O)[C@@H]1CC[C@H](C)[C@@H](c2ccc(C)cc2)N1C(=O)c1ccc(C=NO[C@@H](C)c2cc(-c3c(C)cc(C)cc3C)no2)cc1`, the Potency is 1.69 µM (active).
In the case of `C=CCN1C=C2C(=O)C(C)(OC(=O)c3cccs3)C(=O)C=C2C=C1CCCC(=O)OC` (configuration not stated), the “activity change, negative = inhibition” value is 2.62%.
Take `CCCNC(=O)N1C2=NC(C(=O)OC)=C(C(=O)OC)[C@@H]3N(C)c4ccccc4[C@]23C[C@H]1C(=O)OC`: the “activity change, negative = inhibition” value is -4.34%.
For the compound `COC(=O)N1C2CC(=O)O[C@@H]3c4cc5c(cc4[C@]1(C)[C@@]3(Br)c1ccccc12)OCO5`, the Potency is 1.51 µM (active).
For `COC(=O)CCCC1=CC2=CC(=O)C(C)(OC(=O)c3cccs3)C(=O)C2=CN1Cc1ccccc1` (configuration not stated), the “activity change, negative = inhibition” value was 2.75%.
`COC(=O)C1=C(C(=O)OC)[C@@H]2N(Cc3ccccc3)c3ccccc3[C@@]23C[C@@H](C(=O)OC)N(S(=O)(=O)c2ccc(C(F)(F)F)cc2)C3=N1`: the Potency was 0.536 µM (active).
On to `CC(CCN1CCCCc2nc(C)c(C)cc21)=NO[C@@H](C)c1cn([C@H](CO)Cc2ccccc2)nn1`, for which the “activity change, negative = inhibition” value is -9.94%.
On to `C=CCN1c2ccccc2[C@]23C[C@@H](C(=O)OC)N(C(=O)c4cc(C)oc4C)C2=NC(C(=O)OC)=C(C(=O)OC)[C@H]13`, for which the “activity change, negative = inhibition” value was -4.29%.
Consider `COC(=O)C1=C(C(=O)OC)[C@@H]2N(Cc3ccccc3)c3ccccc3[C@@]23C[C@@H](C(=O)OC)N(S(=O)(=O)c2ccc4c(c2)OCCN4C)C3=N1`, for which the Potency is 1.51 µM (active).
With `COC(=O)C1=C(C(=O)OC)[C@@H]2Nc3ccccc3[C@@]23C[C@@H](C(=O)OC)N(C(=O)C2CCC2)C3=N1`, the “activity change, negative = inhibition” value was 0.946%.
In the case of `C=C(C)C(=O)c1ccc2c(c1)OCO2`, the “activity change, negative = inhibition” value is 14.1%.
On to `COC(=O)C1=C(C(=O)OC)[C@@H]2N(Cc3ccccc3)c3ccccc3[C@@]23C[C@@H](C(=O)OC)N(S(=O)(=O)c2ccc(Br)cc2)C3=N1`, for which the Potency is 1.35 µM (active).
